Only some compounds are listed: those with a hit (about 15% of all), similar ones and a draw of the others.
TDP1 cell CPT: qHTS for Inhibitors of human tyrosyl-DNA phosphodiesterase 1 (TDP1): qHTS in cells in presence of CPT | chicken DT40 Tdp1-/-;hTDP1 cells + 20 nM CPT, ATP luminescence, 48 h | Potency, µM (series often up to 46.2 µM), without a hit: top-dose activity change, negative = growth inhibition, hits mostly inhibitors | AID 686979, 2013 | 420,000 tested, 12% active; note: nearly all actives have a fitted effect of over 55% in size
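Chicken DT40 Tdp1-/- cells stably complemented with human TDP1 were seeded at 400 cells/well in medium containing 20 nM camptothecin, exposed to pin-transferred compounds, and grown at 37 °C for at least 48 hr. Viability was read as ATP luminescence.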
ALOX12 inh: Primary qHTS assay for inhibitors of human arachidonate 12S-lipoxygenase (ALOX12): Round 2; Polyunsaturated fatty acid lipoxygenase ALOX12 (Homo sapiens), P18054; purified 12hLO, xylenol orange hydroperoxide absorbance; Potency, µM (series often up to 108 µM), inactives show at the top dose activity change, negative = inhibition, actives largely listed as inhibitors; 580,000 tested, 1.1% active; AID 1671190, 2021
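Purified human 12hLO at 150 nM in 25 mM Hepes, 0.01% Triton X-100, pH 7.0, preincubated 15 min at room temperature with compound. Reaction started with 40 uM arachidonic acid, 30 min at room temperature. Hydroperoxide measured by Fe-xylenol orange, 573/405 nm absorbance ratio.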
Gal4-VP16 FLuc: VP16 counterscreen qHTS for inhibitors of ROR gamma transcriptional activity | Drosophila S2 Gal4-VP16 UAS-luciferase, luminescence, 20 h | Potency, µM (series often up to 53.6 µM), for the others: at the highest dose activity, negative = inhibition, actives largely listed as inhibitors | 310,000 tested, 3.5% active | AID 2546, 2010;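 note: Gal4-VP16 expression switched on by copper sulfate through the metallothionein promoter; nearly all actives have a fitted effect of over 50% in size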
ELG1 DNA repair: qHTS screen for small molecules that inhibit ELG1-dependent DNA repair in human embryonic kidney (HEK293T) cells expressing luciferase-tagged ELG1; HEK293T ELG1-luciferase reporter, luminescence, 16 h; DNA damage induced by 5-fluorouridine; Potency, µM (doses to about 46.1 µM), inactives show top-dose activity change, negative = inhibition, actives largely listed as inhibitors; 330,000 tested, 2.3% active; AID 504467, 2011; note: nearly all actives have a fitted effect of over 55% in size
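In this reporter screen, reduction of luminescence relative to DMSO vehicle indicated activity. Compounds and 5-fluorouridine were added together to 2,000 cells per well, incubated for 16 hr at 37 °C, then developed with ONE-Glo.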
RORg inh: qHTS for inhibitors of ROR gamma transcriptional activity; Nuclear receptor ROR-gamma (Mus musculus), P51450; Drosophila S2 Gal4-RORgamma UAS-luciferase reporter, 20 h; Potency, µM (doses to about 53.6 µM), for inactives: top-dose activity change, negative = inhibition, usual class: inhibitors; 310,000 tested, 5.4% active; AID 2551, 2010; note: nearly all actives have a fitted effect of over 60% in size
Target sequence (P51450 whole entry, looked up, the tested form may be a part): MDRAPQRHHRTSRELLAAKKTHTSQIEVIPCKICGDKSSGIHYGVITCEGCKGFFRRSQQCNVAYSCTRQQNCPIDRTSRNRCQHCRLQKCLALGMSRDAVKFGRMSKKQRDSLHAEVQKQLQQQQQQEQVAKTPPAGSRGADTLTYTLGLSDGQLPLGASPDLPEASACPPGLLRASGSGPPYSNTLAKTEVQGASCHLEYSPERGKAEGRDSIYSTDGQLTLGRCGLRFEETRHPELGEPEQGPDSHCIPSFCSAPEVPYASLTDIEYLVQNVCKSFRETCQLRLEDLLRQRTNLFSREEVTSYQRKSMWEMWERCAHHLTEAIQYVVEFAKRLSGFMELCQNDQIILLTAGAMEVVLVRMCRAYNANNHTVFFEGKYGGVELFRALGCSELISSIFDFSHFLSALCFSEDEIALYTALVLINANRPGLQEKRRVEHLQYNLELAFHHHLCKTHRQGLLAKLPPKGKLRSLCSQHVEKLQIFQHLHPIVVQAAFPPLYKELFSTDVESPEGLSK
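Stable Schneider cell line, Gal4 DNA-binding domain fused to ROR gamma, UAS-luciferase. Cmpd 1 hr RT → CuSO4 700 uM final → 20 hr RT → luciferase reagent 10 min → luminescence.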
TDP1 cell noCPT: qHTS for Inhibitors of human tyrosyl-DNA phosphodiesterase 1 (TDP1): qHTS in cells in absence of CPT; DT40 Tdp1-/- hTDP1 cells, no CPT, ATP luminescence, 48 h; Potency, µM (titrated, usually from 46.2 µM), for the others: top-dose activity change, negative = growth inhibition, usual class: inhibitors; 420,000 tested, 15% active; AID 686978, 2013; note: nearly all actives have a fitted effect of over 55% in size
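Luminescent ATP content (CellTiter-Glo) served as the growth readout. Knockout chicken DT40 cells expressing human TDP1 were exposed to compounds without camptothecin for a minimum 48 hr at 37 °C.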
* hit, by the source's call. Calls come from the whole dose curve; as a rule, active = well fitted curve in the direction sought with a large enough effect; inconclusive = small, poorly fitted or top-dose-only effect, or another doubt; inactive = no such curve, though single readings can be large; an effect the other way counts as inactive or inconclusive. % is set by controls: 0 for no effect and ±100 for the full control effect; potency is the fitted concentration of half-maximal effect.

Screening Cc1onc(-c2ccccc2Cl)c1C(=O)N1CCN(c2ccccc2)CC1 returned TDP1 cell CPT inconclusive, ALOX12 inh 2%, Gal4-VP16 FLuc 5%, ELG1 DNA repair -15%, RORg inh -6% and TDP1 cell noCPT inconclusive.
`COc1ccc(NC(=O)c2n[nH]c3ccccc23)cc1S(=O)(=O)Nc1ccccc1Cl` gave ALOX12 inh 5%.
For CCc1noc(-c2cn(C3CCN(C(=O)c4cccn4C)CC3)nn2)n1 the results were ALOX12 inh 39%.
Cc1ccc(C(=O)N2CCC[C@H]2c2nc(-c3ccccc3)no2)c(C)c1 was read as ALOX12 inh 17%.
For O=C(CN1c2ccccc2Sc2ccccc21)N/N=C/c1ccc(Cl)cc1Cl the results were TDP1 cell CPT inconclusive, ALOX12 inh 0%, Gal4-VP16 FLuc -2%, ELG1 DNA repair -15%, RORg inh 4% and TDP1 cell noCPT 18µM*.
COc1ccc(C(O)(c2ccccc2OC)C(CN2CCOCC2)c2ccccc2)cc1 (stereo not drawn) was read as TDP1 cell CPT inconclusive, ALOX12 inh -7%, Gal4-VP16 FLuc -3%, ELG1 DNA repair -18%, RORg inh -30% and TDP1 cell noCPT inconclusive.
`CCCCOCCCNC(=O)CCC(=O)NC1CCCCC1` gave ALOX12 inh 16%.
For CN(C)c1ccc(CNC(=O)C2CCCN(S(=O)(=O)c3ccc4c(ccn4C)c3)C2)cc1 (stereo not drawn) the results were TDP1 cell CPT 16µM*, ALOX12 inh -17% and TDP1 cell noCPT 21µM*.
O=C(Nc1cccc(-c2csc(Nc3ccccc3)n2)c1)c1ccccc1 was read as TDP1 cell CPT inconclusive, ALOX12 inh -3%, Gal4-VP16 FLuc 4%, ELG1 DNA repair inconclusive, RORg inh 12% and TDP1 cell noCPT 21µM*.
For COC(=O)[C@@]1(Cc2ccc(F)cc2)[C@@H]2C(=CC(=O)[C@H]2CC(=O)C(=O)N2CCCC2)CN1C(=O)c1ccccc1 the results were Gal4-VP16 FLuc inconclusive and RORg inh 14µM*.
`Cc1ccc(NC(=S)NC(=O)c2c(-c3ccccc3Cl)noc2C)cc1` gave TDP1 cell CPT -23%, ALOX12 inh inconclusive, Gal4-VP16 FLuc 11µM*, ELG1 DNA repair 0%, RORg inh 4µM* and TDP1 cell noCPT inconclusive.
For CSc1cccc(NC(=O)NC(c2ccccc2)c2nnc(-c3ccccc3Cl)o2)c1 (stereo not drawn) the results were ALOX12 inh 39%.
COc1ccc(N2CCN(C(=O)c3ccc(C)c(Cl)c3)CC2)cc1 was read as TDP1 cell CPT inconclusive, ALOX12 inh inconclusive, Gal4-VP16 FLuc inconclusive, RORg inh 41% and TDP1 cell noCPT 18µM*.
`O=C(CN1C(=O)COc2ccc(Cl)cc21)NCCN1CCN(c2ccccc2)CC1` gave ALOX12 inh 23%.
For CC1(C)Cc2ccccc2C(=O)N1 the results were TDP1 cell CPT -1%, ALOX12 inh 0%, Gal4-VP16 FLuc -1%, ELG1 DNA repair 22%, RORg inh -1% and TDP1 cell noCPT -3%.
Screening O=C(NCCc1ccccc1)c1nc(-c2ccc(Cl)cc2)n2c1CCCCC2 returned TDP1 cell CPT 12µM*, ALOX12 inh -25% and TDP1 cell noCPT 10µM*.
For Cc1ccc(Cl)cc1-n1ncc2c(N3CCC(C)CC3)ncnc21 the results were TDP1 cell CPT 23µM*, ALOX12 inh -15% and TDP1 cell noCPT 9.2µM*.
`CCOc1ccc(C(=O)Nc2cccc(NC(=O)c3ccco3)c2)cc1Cl` gave TDP1 cell CPT inconclusive, ALOX12 inh -20% and TDP1 cell noCPT 16µM*.
CC(O)c1cc2n(n1)CCN(CCS(=O)(=O)c1ccccc1)C2 (stereo not drawn) was read as ALOX12 inh 83%.
`COc1ccccc1-c1cncnc1NCCN1CCOCC1` gave TDP1 cell CPT 7.3µM*, ALOX12 inh inconclusive, Gal4-VP16 FLuc -18%, RORg inh 39% and TDP1 cell noCPT 5.2µM*.
Screening CCOC(=O)CC(=O)CSc1nc(-c2cccnc2)cc(C)c1C#N returned TDP1 cell CPT 10%, ALOX12 inh -21%, Gal4-VP16 FLuc -5%, ELG1 DNA repair 0%, RORg inh -8% and TDP1 cell noCPT 8%.
`CCOC(=O)c1[nH]c2ccc(C)cc2c1NC(=O)CC` gave ALOX12 inh -22%.
Screening Cn1c(CNC(=O)CN2CC3CC(C2)[C@H]2CCCC(=O)N2C3)nc2ccccc21 (stereo partly drawn) returned ALOX12 inh 84%.
O=C(NC(=S)NCc1ccc(-c2nc3ccccc3s2)cc1)c1ccco1 was read as TDP1 cell CPT inconclusive, ALOX12 inh 11µM*, Gal4-VP16 FLuc 5.6µM*, ELG1 DNA repair inconclusive, RORg inh 7.1µM* and TDP1 cell noCPT inconclusive.
`Cc1cc(C)c(NC(=O)Cn2c(=O)n(CCC(=O)N3CCc4ccccc4C3)c(=O)c3ccccc32)c(C)c1` gave TDP1 cell CPT 13µM*, ALOX12 inh -11% and TDP1 cell noCPT 0.52µM*.
Screening C[C@H](NC(=O)c1[nH]cnc1C(=O)Nc1ccccc1)c1ccccc1 returned TDP1 cell CPT inconclusive, ALOX12 inh 3%, ELG1 DNA repair inconclusive and TDP1 cell noCPT inconclusive.
Cc1nc(NC(C)c2ccccc2)c2c3c(sc2n1)CCC3 (stereo not drawn) was read as TDP1 cell CPT 16µM*, Gal4-VP16 FLuc -23%, ELG1 DNA repair inconclusive, RORg inh inconclusive and TDP1 cell noCPT 16µM*.
`O=C(Cn1c(SCc2ccccc2F)nc2cccnc21)Nc1ccc(F)c(Cl)c1` gave TDP1 cell CPT inconclusive, ALOX12 inh -9% and TDP1 cell noCPT inconclusive.

Bioassay records from PubChem BioAssay.
